TRHR PAM: allosterically enhances the human TRH receptor. P34981. TRHR cells, fluo-8 calcium fluorescence, EC20 TRH enhancement. enhancement, % at 2 µM. 360,000 compounds, 0.66% hits; in the data active = enhancement above about 30%
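Enhancer read-out: after compound pinning and an initial kinetic agonist-mode read, an EC20 of TRH (10 nM final) was injected and fluo-8 calcium signal (Ex 480/Em 530) followed at 1 s/cycle for 100 cycles in TRHR-expressing cells.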
D1 antagonist: human D1 dopamine receptor antagonism; 360,000 compounds, 3.2% hits; activity change, negative = inhibition, % at 10 µM; HEK293 TREx D1 cells, calcium flux, dopamine EC80; stronger effect = lower value; P21728; in the data active = activity change below about -30%
Target sequence (P21728 whole entry, looked up): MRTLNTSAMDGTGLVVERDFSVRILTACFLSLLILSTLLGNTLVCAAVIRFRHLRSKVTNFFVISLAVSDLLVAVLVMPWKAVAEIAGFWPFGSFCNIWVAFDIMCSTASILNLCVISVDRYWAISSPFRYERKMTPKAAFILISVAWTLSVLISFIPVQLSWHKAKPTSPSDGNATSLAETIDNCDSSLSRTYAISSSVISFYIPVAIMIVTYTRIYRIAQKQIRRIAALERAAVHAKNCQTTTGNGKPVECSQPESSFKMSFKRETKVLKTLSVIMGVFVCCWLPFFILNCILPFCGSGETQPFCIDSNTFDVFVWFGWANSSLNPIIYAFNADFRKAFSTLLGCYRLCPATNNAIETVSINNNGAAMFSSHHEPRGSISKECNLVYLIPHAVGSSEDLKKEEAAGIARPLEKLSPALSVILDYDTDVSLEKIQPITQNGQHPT
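Allosteric or orthosteric antagonism assessed as attenuation of the calcium response to EC80 dopamine, added 180 s after compound, in induced HEK293 Trex D1 cells loaded with no-wash calcium dye.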
D1 potentiator: enhances dopamine response at the human D1 receptor | P21728 | HEK293 TREx D1 cells, calcium flux, dopamine EC20 potentiation | potentiation, % at 10 µM | 360,000 compounds, 0.036% hits; in the data active = potentiation above about 30%
TRHR agonist: agonists of human TRH receptor. P34981. 360,000 compounds, 0.18% hits. TRHR cells, calcium flux fluo-8, FDSS agonist mode. activation, % at 2 µM
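Steps: seed TRHR cells overnight; add fluo-8 no-wash Ca dye, RT 30 min–1.5 h; record 10 s baseline; pin-transfer compounds; monitor fluorescence 1 cycle/s for the agonist window. Calcium increases flag candidate agonists.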
D1 agonist: human D1 receptor agonism. P21728. 360,000 compounds, 1% hits. activation, % at 2 µM. HEK293 T-REx D1 cells, calcium flux, agonist mode. AID 504660
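Agonism was scored from calcium flux recorded over 180 s (1 read/s) after pintool compound addition, following a 10-cycle baseline. Cells were inducible force-coupled HEK293 TREx D1, plated overnight at 30 C and loaded with no-wash calcium dye.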
Each line names hits and unclear results; the compound was inactive in the other large screens; ! = repeats disagree. This is a sample that favours compounds with a hit; in the whole collection about 4.7% have one here. Rule as the data show it, unless noted: active = activation above about 30%; inactive = the rest.

O=C1c2ccccc2CCc2ccc(Br)cc21	none (no result: D1 antagonist)
Cc1nc(C(=O)NCc2ccccc2)sc1C1(C)CC(c2ccccc2)=NO1 (centres undefined)	D1 agonist 39
CNCc1c(OCc2ccccc2)ccc2ccccc12	D1 antagonist -45
COC(=O)c1cc2oc(C)cc2n1Cc1ccc(C)cc1	none
CCCc1cc(Nc2ccccc2C)n2ncnc2n1	TRHR PAM 35
CC(C)C(=O)OC/C(O)=C(\C#N)c1nc2ccccc2[nH]1	none
COc1cc(OC)c(NC(=O)CCCn2nc(C)c3c(C)n(-c4ccccc4)nc3c2=O)cc1Cl	none
N#CC1CC(c2ccccc2)Nc2cc(Cl)ccc2N1 (centres undefined)	D1 antagonist -89.9
c1ccc(COc2ccc(OCCN3CCCCC3)cc2)cc1	D1 antagonist -31, D1 agonist 43
CCCn1c(=O)n(CC(=O)NCC2CCCO2)c(=O)c2c3c(sc21)COC(C)(C)C3 (centres undefined)	none
Cc1nn2c(=O)cc(COc3ccc(/C=C(\C#N)C(=O)Nc4ccccc4)cc3Cl)nc2s1	none
COc1ccc(C(=O)Nc2ccc3ccccc3c2)cc1	none
CN(C)S(=O)(=O)N1CCN(CC(O)COc2ccc3cc(Br)ccc3c2)CC1 (centres undefined)	D1 antagonist -49.0
CN(C)c1ccc(-c2noc(C3CC(=O)N(c4ccc5c(c4)OCCO5)C3)n2)cc1 (centres undefined)	none
CCc1ccc(NC(=O)c2ccc(S(=O)(=O)NCc3cccnc3)cc2)cc1	D1 antagonist -34 (no result: D1 potentiator)
Cc1cc2c(s1)c1cnn(Cc3ccccc3)c(=O)c1n2C	none
Cc1ccc2oc(-c3cccc(NC(=O)c4sc5c([N+](=O)[O-])cccc5c4Cl)c3)nc2c1	none
CS(=O)(=O)NCCNc1ncc(C(F)(F)F)cc1Cl	D1 antagonist -32
CCOC(=O)N1CCN(c2cc(C)c(C(C)=O)cc2F)CC1	D1 antagonist -42
COc1ccccc1NC(=O)CN(c1cc(C)cc(C)c1)S(=O)(=O)c1c(C)[nH]c(=O)[nH]c1=O	none
Cc1cc2oc3c(c(=O)c2cc1C)C(c1ccc(C(C)C)cc1)N(c1nc(C)c(C)s1)C3=O (centres undefined)	none
NC(=O)CC(NC(=O)Cc1cccc2ccccc12)c1ccc(NCc2ccccc2)c([N+](=O)[O-])c1 (centres undefined)	D1 antagonist -31.1
COc1ccc(NC(=O)CC2C(=O)N(c3ccc(C)cc3)C(=O)N2CCc2ccccc2)cc1 (centres undefined)	D1 antagonist -37
CCOc1ccccc1Nc1nnc(Cc2ccccc2Cl)c(=O)[nH]1	D1 antagonist -32
CCOc1ccccc1NC(=O)Cn1c(=O)oc2cc(S(=O)(=O)NCc3ccccc3)ccc21	D1 antagonist -39
Cc1ccc(-c2csc3nc(CN(C)Cc4ccccc4)[nH]c(=O)c23)cc1	D1 antagonist -36
CCNc1nc(NCC)n2c(SCC(=O)Nc3ccc(F)cc3)nnc2n1	none
CCOC(=O)c1c(CSC(=N)N)n(-c2ccc(Br)cc2)c2cc(Br)c(OC(C)=O)cc12	D1 agonist 40
Nc1nonc1C(=O)NCCNCc1c(OCc2ccccc2F)ccc2ccccc12	D1 antagonist -44.6
CC(=O)N1c2ccc(S(=O)(=O)N3CCC(C(=O)Nc4cccc(C(F)(F)F)c4)CC3)cc2CC1C (centres undefined)	D1 antagonist -34
COC(=O)CCSc1cc([N+](=O)[O-])cc2c1c(C1OCCO1)nn2-c1ccccc1	D1 antagonist -36
Cc1ccc(C(OC(=O)c2ccco2)C(=O)NC(C)(C)C)cc1 (centres undefined)	D1 antagonist -44
COc1ccccc1Nc1nn2c(=O)c3ccc(C(=O)NC4CCC(C)CC4)cc3nc2s1 (centres undefined)	none
CN(Cc1ccc(C#CCCO)cc1)CC1CCCN(CCc2ccc(Cl)cc2)C1 (centres undefined)	D1 antagonist -38
Cc1ccc(N(CC(=O)Nc2cccc(Cl)c2)S(=O)(=O)c2cccs2)cc1	none
COc1ccc(C)cc1NC(=O)Nc1cccc(-c2noc(C)n2)c1	none
O=C(N/N=C/c1cccc(Oc2ccccc2)c1)c1cccc(O)c1	none
COc1ccccc1S(=O)(=O)Cc1ccc(C(=O)NCCCN2CCN(c3ccc(F)cc3)CC2)o1	D1 antagonist -62
CC(C)c1ccc(NC(=O)c2cc3sc(Cl)cc3n2C)cc1	none
N#Cc1nc(Cc2cccc3ccccc23)oc1NCCCN1CCOCC1	D1 antagonist -42
COc1ccc(-c2cn3c(C)c(C(=O)Nc4cccc(C)n4)sc3n2)cc1	D1 antagonist -59
COc1ccc(-c2cc(C(=O)N3CC4(C)CC3CC(C)(C)C4)no2)cc1 (centres undefined)	D1 antagonist -32.7
COCCNC(=O)c1[nH]c2cc(C)ccc2c1Sc1ccc(Cl)cc1	none
CCC1=C(OC(=O)N(CC)CC)N2C(=O)OC(=NCc3ccccc3)[C@]2(C)[C@H]2C1=CC[C@H]1C(=O)N(CC)C(=O)[C@H]12	D1 antagonist -35
Cc1ccc(S(=O)(=O)Nc2ccc3c(c2)n(C)c(=O)n3C)c(C)c1	none
COc1ccc(NC(=O)CCc2nnc3n(C)c(=O)c4sccc4n23)cc1Cl	none
Cc1ccc(C)c(-n2c(-c3ccc(Br)cc3)csc2=NC(=O)c2ccccc2F)c1	D1 antagonist -42.0
CCOc1ccccc1NC(=O)Cn1c(=O)nc(-c2ccccc2F)c2cc(Cl)ccc21	D1 antagonist -43
Cc1cc(-c2nn3c(-c4ccccc4)nnc3s2)c2ccccc2n1	D1 antagonist -33
COc1cccc(CNC(=O)CCCn2ncn3c(cc4occc43)c2=O)c1OC	none
O=C(Nc1ccc(S(=O)(=O)N2CCc3ccccc32)cc1)C(F)(F)F	none
FC(F)(F)c1cc(CO[C@@H]2CCCN[C@@H]2c2ccccc2)cc(C(F)(F)F)c1	D1 agonist 47
O=C(OCCOc1cccc(Cl)c1)c1ccc(F)c(S(=O)(=O)N2CCOCC2)c1	none
COc1ccc(N(C(=O)c2cccc(C)c2)S(=O)(=O)c2ccc(C)cc2)cc1	none
COc1ccc([C@H]2CC(=O)C=C(c3cccc4c3sc3ccccc34)C2)cc1OC	D1 antagonist -36
Cc1ccc(Cn2nc(C)c(NC(=O)c3nn(C)cc3Cl)c2C)cc1	none
CN(C)C(=O)N(CCCN1CCOCC1)Cc1cccc2ccccc12	D1 antagonist -49
Cc1ccc2c(c1)N(CC(=O)O)C(=O)CO2	D1 antagonist -30
c1coc(CNC2CCCCC2)c1	none
CCc1cc(C(=O)OC)c(NC(=O)CN2CCN(C(=O)c3ccco3)CC2)s1	D1 antagonist -47, D1 agonist 116
CCn1c(CNC(=O)c2cccc(C)c2)nnc1SCC(=O)N1CCOCC1	none
Cc1cc(C)c(NC(=O)Cn2nnc(C(=O)Nc3ccc(F)cc3F)c2N)c(C)c1	D1 antagonist -68!
CC(=O)NN1C(=O)c2ccccc2NC1c1ccccc1O (centres undefined)	TRHR PAM 33
O=S(=O)(c1ccc(F)cc1)N1CCN(CCc2ccccc2)CC1	none
CCOC(=O)/C(C#N)=C/c1c(N2CCN(C)CC2)nc2c(C)cccn2c1=O	none

Source: PubChem BioAssay
